Measurements as given in PubChem BioAssay (Tox21).
Results filed as inconclusive are left out. Entries that show only a call come without a potency. Active and inactive are the calls of the source. Unless noted, calls come from the whole dose curve; as a rule, active = well fitted curve in the direction sought with a large enough effect in the repeat runs; inconclusive = weak or mixed curves; inactive = no such curve, though single readings can be large; an effect the other way counts as inactive or inconclusive.

Legend:
[1] = A CellTox Green Cytotoxicity Assay to monitor cytotoxicity in HEK293 cells - 32 hour (AID 1224881); note: nearly all actives have a fitted effect of over 40% in size
Method in brief: (§1)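 HEK293 cells premixed with CellTox Green dye were seeded at 600 cells/well and left 5 h at 37 C/5% CO2 before pin transfer of 23 nL compound in DMSO. Fluorescence from dye bound to dead-cell DNA was read during 40 h treatment.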

[2] = A CellTox Green Cytotoxicity Assay to monitor cytotoxicity in HepG2 cells - 0 hour (AID 1224882); note: nearly all actives have a fitted effect of over 35% in size
Method in brief: (§2)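 HepG2 cells were seeded together with the CellTox Green dye at 600 cells/well, left 5 h at 37 C/5% CO2, then given compounds in DMSO. Fluorescence from dye bound to dead-cell DNA was read repeatedly over 40 h of treatment at 37 C.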

[3] = A CellTox Green Cytotoxicity Assay to monitor cytotoxicity in HEK293 cells - 8 hour (AID 1224884); note: nearly all actives have a fitted effect of over 35% in size
Method in brief: as §1

[4] = qHTS RealTime-Glo MT Cell Viability Assay in HepG2 cells - 16 hour (AID 1224885); note: nearly all actives have a fitted effect of over 50% in size; note: potency is the fitted concentration of half-maximal effect
Method in brief: (§3)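 Viability was tracked continuously by NanoLuc luminescence from prosubstrate reduced by living HepG2 cells, at successive time points over 40 h of compound exposure. Cells with reagent were preincubated 5 h at 37 °C before compound addition.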

[5] = qHTS RealTime-Glo MT Cell Viability Assay in HEK293 cells - 24 hour (AID 1224886); note: nearly all actives have a fitted effect of over 50% in size; note: potency is the fitted concentration of half-maximal effect
Method in brief: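 Viability tracked continuously by luminescence as live cells reduce a prosubstrate for NanoLuc; HEK293 cells preincubated 5 h, compound-treated at 37 C, and read at 0, 8, 16, 24, 32 and 40 h.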

[6] = qHTS RealTime-Glo MT Cell Viability Assay in HEK293 cells - 8 hour (AID 1224887); note: nearly all actives have a fitted effect of over 50% in size; note: potency is the fitted concentration of half-maximal effect
Method in brief: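 HEK293 cells mixed with RealTime-Glo reagents (NanoLuc plus cell-permeant prosubstrate) at 600 cells/well, preincubated 5 h at 37 C/5% CO2, then given 23 nL compound in DMSO. Nonlytic luminescence from viable cells was read at 0, 8, 16, 24, 32 and 40 h.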

[7] = A CellTox Green Cytotoxicity Assay to monitor cytotoxicity in HEK293 cells - 16 hour (AID 1224888); note: nearly all actives have a fitted effect of over 35% in size
Method in brief: as §1

[8] = qHTS RealTime-Glo MT Cell Viability Assay in HepG2 cells - 0 hour (AID 1224889); note: nearly all actives have a fitted effect of over 50% in size; note: potency is the fitted concentration of half-maximal effect
Method in brief: as §3

[9] = A CellTox Green Cytotoxicity Assay to monitor cytotoxicity in HepG2 cells - 8 hour (AID 1224890); note: nearly all actives have a fitted effect of over 45% in size
Method in brief: as §2

[10] = qHTS assay to identify small molecule antagonists of the estrogen receptor alpha (ER-alpha) signaling pathway using the BG1 cell line in the presence of 0.1 nM 17-beta-estradiol - cell viability counter screen (AID 1259241); note: nearly all actives have a fitted effect of over 40% in size; note: potency is the fitted concentration of half-maximal effect
Method in brief: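 The cell line endogenously expresses full-length ER-alpha and carries four EREs driving luciferase. Cells are cultured 5 days hormone-free, treated 22 hr with compounds and 0.1 nM estradiol, then viability is read by fluorescence.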

[11] = qHTS assay to identify small molecule antagonists of the androgen receptor (AR) signaling pathway using the MDA cell line in the presence of 0.5 nM R1881 - cell viability counter screen (AID 1259242); note: nearly all actives have a fitted effect of over 45% in size
Method in brief: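 MDA-kb2 cells (human breast carcinoma, stably carrying MMTV-luciferase reporter) were exposed to compounds with 0.5 nM R1881 (final) for 16 hr at 37C, 0% CO2; viability then read as live-cell protease fluorescence (CellTiter-Fluor, 30 min) in the same wells.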

[12] = molecular target: Androgen receptor (Homo sapiens) (UniProt P10275); assay: qHTS assay to identify small molecule antagonists of the androgen receptor (AR) signaling pathway using the MDA cell line in the presence of 0.5 nM R1881 (AID 1259243); note: nearly all actives have a fitted effect of over 50% in size
Method in brief: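 MDA-kb2 human breast carcinoma cells carrying an MMTV-luciferase reporter (AR- and GR-responsive) were plated, rested 5 hr at 37C, dosed with compounds, then stimulated with 0.5 nM R1881 (final) for 16 hr; luminescence was read after ONE-Glo.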

[13] = molecular target: Estrogen receptor (Homo sapiens) (UniProt P03372); assay: qHTS assay to identify small molecule antagonists of the estrogen receptor alpha (ER-alpha) signaling pathway using the BG1 cell line in the presence of 0.1 nM 17-beta-estradiol (AID 1259244); note: nearly all actives have a fitted effect of over 50% in size; note: potency is the fitted concentration of half-maximal effect
Method in brief: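 VM7Luc4E2 cells (endogenous full-length ER-alpha, stable 4xERE-luciferase) were grown 5 days in phenol red-free medium with charcoal-stripped FBS, then exposed 22 h at 37C to compounds plus 0.1 nM (final) 17beta-estradiol; ONE-Glo luminescence read-out.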

[14] = qHTS assay to identify small molecule HDAC inhibitors (AID 1259364); note: nearly all actives have a fitted effect of over 45% in size; note: potency is the fitted concentration of half-maximal effect
Method in brief: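 Wild-type HCT-116 cells were plated overnight, exposed to compounds for 2 h at 37 °C, then given HDAC-Glo class I/II luminogenic reagent for 30 min at room temperature before luminescence was read.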

[15] = qHTS assay to identify small molecule HDAC inhibitors - cell viability counter screen (AID 1259365)
Method in brief: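 Viability readout: CellTiter-Glo luminescence. Wild-type HCT-116 cells, 2hr compound treatment following overnight attachment at 37 C.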

[16] = qHTS assay to identify small molecule antagonists of the sonic hedgehog signaling (Shh) pathway - cell viability counter screen (AID 1259367); note: nearly all actives have a fitted effect of over 55% in size; note: potency is the fitted concentration of half-maximal effect
Method in brief: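 Using CellTiter-Fluor, viability of Gli1-Luc reporter 3T3 cells is read by fluorescence in the wells used for the Shh luciferase assay. Treatment lasts 23 hr with conditioned medium, then reagent 1 hr at 37C.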

[17] = qHTS assay to identify small molecule agonists of the sonic hedgehog signaling (Shh) pathway (AID 1259368; calls by dose curve; note: series mostly up to about 92 µM; nearly all actives have a fitted effect of over 15% in size)
Method in brief: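 NIH/3T3-derived 3T3Gli1-Luc cells carrying a stably integrated Gli1 response element–firefly luciferase reporter were plated, left 4 hr at 37 C, then given compounds in DMSO for 24 hr. Luminescence was read 30 min after adding luciferase reagent.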

[18] = A CellTox Green Cytotoxicity Assay to monitor cytotoxicity in HepG2 cells - 32 hour (AID 1224883); note: nearly all actives have a fitted effect of over 50% in size
Method in brief: as §2

[19] = qHTS assay to identify small molecule agonists of the sonic hedgehog signaling (Shh) pathway - cell viability counter screen (AID 1259366); note: nearly all actives have a fitted effect of over 50% in size
Method in brief: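 Viability measured fluorometrically (CellTiter-Fluor, 1hr, 37C) in 3T3 Gli1-Luc reporter cells after 23hr compound exposure within a 24hr incubation at 37C/5% CO2.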

[20] = qHTS assay to identify small molecule phospholipidosis (PLD) inducers (AID 1259344; active = well fitted curve in the direction sought with a large enough effect; an effect the other way counts as inactive or inconclusive)
Method in brief: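 Fluorescent phospholipid staining (LipidTOX Red) measured by automated microscopy in fixed HepG2 cells after 24 h treatment; nuclei counterstained with Hoechst 33342; amiodarone as reference inducer.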

Chain of Estrogen receptor (Homo sapiens) (P03372 whole entry, looked up): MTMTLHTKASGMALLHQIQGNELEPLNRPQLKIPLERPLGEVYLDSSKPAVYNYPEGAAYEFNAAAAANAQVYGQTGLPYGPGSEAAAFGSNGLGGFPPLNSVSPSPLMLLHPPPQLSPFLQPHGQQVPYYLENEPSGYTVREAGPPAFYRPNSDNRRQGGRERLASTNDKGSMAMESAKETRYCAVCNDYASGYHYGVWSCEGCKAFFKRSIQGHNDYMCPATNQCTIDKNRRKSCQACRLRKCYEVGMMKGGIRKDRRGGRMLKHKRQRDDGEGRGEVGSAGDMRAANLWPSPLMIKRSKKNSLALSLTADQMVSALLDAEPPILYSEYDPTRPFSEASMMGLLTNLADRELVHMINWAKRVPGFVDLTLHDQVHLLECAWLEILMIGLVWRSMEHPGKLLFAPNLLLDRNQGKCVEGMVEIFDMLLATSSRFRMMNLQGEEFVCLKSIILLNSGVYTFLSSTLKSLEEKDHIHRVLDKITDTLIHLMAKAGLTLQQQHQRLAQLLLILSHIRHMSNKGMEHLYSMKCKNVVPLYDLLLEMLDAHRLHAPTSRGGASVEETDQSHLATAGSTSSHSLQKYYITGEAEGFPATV
Chain of Androgen receptor (Homo sapiens) (P10275 whole entry, looked up): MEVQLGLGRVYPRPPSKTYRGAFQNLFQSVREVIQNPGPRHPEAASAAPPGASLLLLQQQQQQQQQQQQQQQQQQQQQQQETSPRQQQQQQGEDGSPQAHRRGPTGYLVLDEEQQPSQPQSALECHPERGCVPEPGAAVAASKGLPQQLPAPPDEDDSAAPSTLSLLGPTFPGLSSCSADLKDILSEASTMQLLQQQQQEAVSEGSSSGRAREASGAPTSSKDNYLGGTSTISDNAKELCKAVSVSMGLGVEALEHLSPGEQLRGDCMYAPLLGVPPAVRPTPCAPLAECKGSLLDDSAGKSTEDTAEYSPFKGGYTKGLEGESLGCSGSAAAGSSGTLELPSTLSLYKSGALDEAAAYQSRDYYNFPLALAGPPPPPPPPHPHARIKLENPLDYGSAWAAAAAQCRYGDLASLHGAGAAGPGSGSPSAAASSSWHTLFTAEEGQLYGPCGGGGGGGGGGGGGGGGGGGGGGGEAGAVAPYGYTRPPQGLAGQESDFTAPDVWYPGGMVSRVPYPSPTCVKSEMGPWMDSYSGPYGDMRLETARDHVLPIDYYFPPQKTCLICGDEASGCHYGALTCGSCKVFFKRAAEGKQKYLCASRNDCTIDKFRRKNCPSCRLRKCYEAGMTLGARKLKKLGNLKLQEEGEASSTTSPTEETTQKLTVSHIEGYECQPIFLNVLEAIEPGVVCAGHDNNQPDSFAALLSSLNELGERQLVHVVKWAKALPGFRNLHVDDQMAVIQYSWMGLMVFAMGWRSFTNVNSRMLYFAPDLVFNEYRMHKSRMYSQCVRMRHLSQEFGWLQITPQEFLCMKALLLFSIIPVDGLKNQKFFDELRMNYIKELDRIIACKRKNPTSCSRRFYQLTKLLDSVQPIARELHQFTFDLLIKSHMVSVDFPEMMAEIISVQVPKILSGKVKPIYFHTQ

SMILES	Potency [1]	Potency [2]	Potency [3]	Potency [4]	Potency [5]	Potency [6]	Potency [7]	Potency [8]	Potency [9]	Potency [10]	Potency [11]	Potency [12]	Potency [13]	Potency [14]	Potency [15]	Potency [16]	outcome [17]	Potency [18]	Potency [19]	Potency [20]
CN(C)CCOC(c1ccccc1)c1ccc(Br)cc1 (stereo not given)	inactive	inactive	inactive	inactive	inactive	inactive	inactive	inactive	inactive	inactive	inactive	inactive	inactive	inactive	inactive	inactive	inactive	–	–	–
COc1ccc(C(=O)Nc2nc3ccccc3c(NCc3ccccc3)c2C#N)cc1	inactive	inactive	inactive	–	inactive	inactive	inactive	inactive	inactive	inactive	inactive	–	10.9 µM (active)	inactive	inactive	–	inactive	–	–	–
O=C(O)c1ccc(S(=O)(=O)O)cc1C(=O)O	inactive	inactive	inactive	–	–	–	inactive	–	–	inactive	inactive	–	inactive	inactive	inactive	inactive	inactive	inactive	inactive	–
O=C1CCC(=O)O1	inactive	inactive	inactive	inactive	inactive	inactive	–	inactive	inactive	inactive	inactive	–	inactive	inactive	inactive	inactive	inactive	–	inactive	–
CCN(CC)CCNc1ccc(CNC=O)c2sc3ccc(OC)cc3c(=O)c12	inactive	inactive	inactive	21.9 µM (active)	19.5 µM (active)	34.7 µM (active)	inactive	–	inactive	4.33 µM (active)	–	–	inactive	inactive	inactive	inactive	inactive	–	inactive	–
CC[N+](C)(CC)CCOC(=O)C(O)(c1ccccc1)C1CCCCC1 (stereo not given)	inactive	inactive	inactive	inactive	inactive	inactive	inactive	inactive	inactive	inactive	inactive	–	–	inactive	inactive	inactive	inactive	–	inactive	inactive
CC(COCCO)OCCO (stereo not given)	inactive	inactive	inactive	–	inactive	–	–	inactive	inactive	inactive	inactive	inactive	–	inactive	inactive	inactive	inactive	–	inactive	–
CCCCCCCC#N	inactive	inactive	inactive	inactive	inactive	inactive	inactive	inactive	inactive	inactive	inactive	–	–	inactive	inactive	–	inactive	–	inactive	–
CN(C)CCN(Cc1ccccc1)c1ccccn1	inactive	inactive	inactive	inactive	inactive	–	inactive	inactive	–	–	inactive	–	inactive	inactive	inactive	inactive	inactive	–	inactive	inactive
C[C@@H]1C[C@H]2O[C@@]3(O[C@@H]2C(C)(C)O)[C@H](O)[C@@]2(C)[C@@H]4CC[C@H]5C(C)(C)[C@@H](O[C@@H]6OC[C@@H](O)[C@H](O)[C@H]6O)CC[C@@]56C[C@@]46CC[C@]2(C)[C@@H]13	inactive	inactive	inactive	inactive	inactive	inactive	inactive	2.16 µM (active)	inactive	–	inactive	inactive	inactive	inactive	inactive	inactive	inactive	–	inactive	–
C#CCN(C)CCCOc1ccc(Cl)cc1Cl	inactive	inactive	inactive	inactive	inactive	–	inactive	inactive	inactive	inactive	inactive	–	–	inactive	inactive	inactive	inactive	–	inactive	inactive
Nc1ncn([C@H]2C[C@H](O)[C@@H](CO)O2)c(=O)n1	inactive	inactive	inactive	inactive	inactive	–	inactive	inactive	inactive	inactive	inactive	–	–	inactive	inactive	inactive	inactive	–	inactive	inactive
CC(C)(C)Cl	inactive	inactive	inactive	inactive	inactive	inactive	inactive	inactive	–	inactive	inactive	–	–	inactive	inactive	inactive	inactive	–	inactive	–
O=C(Nc1ccccc1)c1ccccc1O	inactive	inactive	inactive	inactive	–	inactive	inactive	inactive	inactive	inactive	–	–	inactive	8.63 µM (active)	inactive	61.1 µM (active)	inactive	–	–	–
Cc1ccccc1S(=O)(=O)O	inactive	inactive	inactive	inactive	inactive	inactive	inactive	inactive	inactive	inactive	inactive	–	–	inactive	inactive	inactive	inactive	–	inactive	–
